The source of these data is PubChem BioAssay (NCI).

Structures are written as SMILES. About 79,000 compounds went through this panel and 15% of them were active in at least one assay; those are over-represented in the sample as a whole. Values without a mark were called inactive. Active and inactive are the calls of the source. Rule as the data show it: active = growth inhibition above about 70%; inactive = the rest.

The first experiment can be described thus: NCI Yeast Anticancer Drug Screen. Data for the wt2 strain (AID 169).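 Also: 0% = growth of vehicle-treated yeast cultures.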 To be noted: S. cerevisiae wt2 strain growth inhibition; at 11.0 µM; active compounds read high. An outline of the steps:
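Values express reduction in yeast growth under compound treatment, referenced to vehicle-treated cells.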
As for `CCCc1cc(C(=O)OCC)cc(CCC)c1O`, the growth inhibition is -7%.

With `CC(C)[N+]([O-])(CCCNc1c2ccccc2nc2cccc([N+](=O)[O-])c12)C(C)C`, the growth inhibition was 24%.

As to `COc1cc2c3c(cccc3c1)C(=O)N(CCN(C)C)C2=O`, the growth inhibition was -23%.

Take `NC(=O)NN=C(CS)CS`: the growth inhibition is 2%.

In the case of `Cc1ccc(NC(=O)/C(Cl)=C(\Cl)C(=O)O)cc1C`, the growth inhibition was 11%.

With `CCN(CC)CC[n+]1ccc2c(C)c3[nH]c4ccc(O)cc4c3c(C)c2c1`, the growth inhibition is -1%.

As for `CC(CC(C)(C)[N+](C)(C)C)[N+](C)(C)C` (stereo not drawn), the growth inhibition was 0%.

With `COc1ccc(OC)c2cc3ccccc3cc12`, the growth inhibition was -16%.

Regarding `Nc1ncncc1C(C1=C(O)COC1=O)C1=C(O)COC1=O`, the growth inhibition is -1%.

Turning to `CSC1=NNC(SC)=NN1`, the growth inhibition was 4%.

`Cc1c(Cl)ccc2c1S(=O)(=O)c1cccc(Cl)c1-2`: the growth inhibition was -12%.

Turning to `[O-][n+]1c2ccc(O)cc2nc2ccc(Cl)cc21`, the growth inhibition is 26%.

As for `COc1ccc2ccc3ccccc3c2c1C=O`, the growth inhibition was -4%.

In the case of `Nc1ccc2c(c1)C(=O)c1cccc(N)c1C2=O`, the growth inhibition is 19%.

In the case of `O=C(c1ccc(Cl)cc1Cl)C(Cl)Cl`, the growth inhibition was 16%.

Take `COc1cc(C(=O)/C=C/c2ccccc2O)ccc1O`: the growth inhibition is 99% (active).

Regarding `O=Cc1cccc2ccc3ccccc3c12`, the growth inhibition was -3%.

On to `O=C(Nc1ccc(Cl)cc1)OCC#CCCl`, for which the growth inhibition was 99% (active).

For the molecule `Cn1ccnc1Oc1ccc(Cl)cc1`, the growth inhibition is 30%.

As for `c1ccc2c(c1)C(=NCCCN1CCCCCC1)c1cccn1-2`, the growth inhibition was -2%.

On to `C/C(=N\O)C1CC2C=C(C#N)C1N(Cc1ccccc1)C2` (stereo not drawn), for which the growth inhibition was -3%.

As to `O=[N+]([O-])C(=C(Sc1ccccc1)Sc1ccccc1)C(Cl)=C(Cl)Cl`, the growth inhibition is 39%.

For the molecule `CCCCCCCCCC/C=C\C(=O)O`, the growth inhibition was -18%.

Turning to `COc1ccc(N=C2C(=O)Nc3ccc(Br)cc32)cc1`, the growth inhibition is 9%.

Regarding `COc1ccccc1C(=O)OCC1CCCN2CCCCC12` (stereo not drawn), the growth inhibition is 94% (active).

As for `CC(C)(Br)C(=O)/C=C/c1ccc(Cl)c(Cl)c1`, the growth inhibition is -12%.

Turning to `Nc1ccccc1CC(O)C(=O)O` (stereo not drawn), the growth inhibition is 21%.

Take `CC(=O)N/N=C/C(C)(C)C(C)(C)/C=N/NC(C)=O`: the growth inhibition was 7%.

Turning to `CN(C)c1nc2sc3c(c2c(=O)o1)CCCC3`, the growth inhibition is 1%.

For the molecule `CC(C)OC(=O)Oc1ccccc1OC(=O)OC(C)C`, the growth inhibition is -2%.

Take `Cc1ccc(N)c(S)c1`: the growth inhibition is -4%.

Turning to `O=C(O)c1ccccc1NC(=S)c1ccccc1`, the growth inhibition is 1%.

Consider `COC(=O)c1ccc(NCC2=CC(=O)C=CC2=O)cc1O`, for which the growth inhibition was 94% (active).

As to `NC(N)=N/N=C\c1c2ccccc2cc2ccccc12`, the growth inhibition was -59%.

As to `COC(=O)CSSCc1ccc([N+](=O)[O-])cc1`, the growth inhibition was 22%.

As for `CCS(=O)(=O)c1ccc(/C=C/C=N/NC(=S)NCC(C)C)cc1`, the growth inhibition is -17%.

On to `N#CC(C(=O)Nc1ccccc1)C1=C(Cl)C(=O)c2ccccc2C1=O` (stereo not drawn), for which the growth inhibition was 95% (active).

As for `C[C@H](CCC(=O)NN)[C@H]1CC[C@H]2[C@@H]3CC[C@@H]4C[C@H](O)CC[C@]4(C)[C@H]3CC[C@]12C`, the growth inhibition was -2%.

With `CC[n+]1ccc2c(C)c3[nH]c4ccc(O)cc4c3c(C)c2c1`, the growth inhibition was -3%.

Staying with this experiment, now noted: S. cerevisiae wt2 strain growth inhibition; at 33.0 µM; active compounds read high.
As to `CCCc1cc(C(=O)OCC)cc(CCC)c1O`, the growth inhibition was -3%.

As to `CC(C)[N+]([O-])(CCCNc1c2ccccc2nc2cccc([N+](=O)[O-])c12)C(C)C`, the growth inhibition was 89% (active).

Consider `COc1cc2c3c(cccc3c1)C(=O)N(CCN(C)C)C2=O`, for which the growth inhibition is -12%.

As for `NC(=O)NN=C(CS)CS`, the growth inhibition was 10%.

On to `Cc1ccc(NC(=O)/C(Cl)=C(\Cl)C(=O)O)cc1C`, for which the growth inhibition is 97% (active).

`CCN(CC)CC[n+]1ccc2c(C)c3[nH]c4ccc(O)cc4c3c(C)c2c1`: the growth inhibition is 2%.

With `CC(CC(C)(C)[N+](C)(C)C)[N+](C)(C)C` (stereo not drawn), the growth inhibition is -1%.

In the case of `COc1ccc(OC)c2cc3ccccc3cc12`, the growth inhibition was -8%.

Turning to `Nc1ncncc1C(C1=C(O)COC1=O)C1=C(O)COC1=O`, the growth inhibition is 0%.

With `CSC1=NNC(SC)=NN1`, the growth inhibition was 61%.

As to `Cc1c(Cl)ccc2c1S(=O)(=O)c1cccc(Cl)c1-2`, the growth inhibition is -12%.

For the molecule `[O-][n+]1c2ccc(O)cc2nc2ccc(Cl)cc21`, the growth inhibition is 46%.

Take `COc1ccc2ccc3ccccc3c2c1C=O`: the growth inhibition was -4%.

As for `Nc1ccc2c(c1)C(=O)c1cccc(N)c1C2=O`, the growth inhibition was 56%.

Regarding `O=C(c1ccc(Cl)cc1Cl)C(Cl)Cl`, the growth inhibition was 71% (active).

As to `COc1cc(C(=O)/C=C/c2ccccc2O)ccc1O`, the growth inhibition was 99% (active).

Turning to `O=Cc1cccc2ccc3ccccc3c12`, the growth inhibition is 26%.

With `O=C(Nc1ccc(Cl)cc1)OCC#CCCl`, the growth inhibition is 99% (active).

Turning to `Cn1ccnc1Oc1ccc(Cl)cc1`, the growth inhibition is 78% (active).

Consider `c1ccc2c(c1)C(=NCCCN1CCCCCC1)c1cccn1-2`, for which the growth inhibition was -3%.

On to `C/C(=N\O)C1CC2C=C(C#N)C1N(Cc1ccccc1)C2` (stereo not drawn), for which the growth inhibition was -2%.

As to `O=[N+]([O-])C(=C(Sc1ccccc1)Sc1ccccc1)C(Cl)=C(Cl)Cl`, the growth inhibition was 59%.

As to `CCCCCCCCCC/C=C\C(=O)O`, the growth inhibition is -7%.

With `COc1ccc(N=C2C(=O)Nc3ccc(Br)cc32)cc1`, the growth inhibition is 20%.

With `COc1ccccc1C(=O)OCC1CCCN2CCCCC12` (stereo not drawn), the growth inhibition was 96% (active).

As for `CC(C)(Br)C(=O)/C=C/c1ccc(Cl)c(Cl)c1`, the growth inhibition was -10%.

For `Nc1ccccc1CC(O)C(=O)O` (stereo not drawn), the growth inhibition was 90% (active).

On to `CC(=O)N/N=C/C(C)(C)C(C)(C)/C=N/NC(C)=O`, for which the growth inhibition was 39%.

As to `CN(C)c1nc2sc3c(c2c(=O)o1)CCCC3`, the growth inhibition was 26%.

`CC(C)OC(=O)Oc1ccccc1OC(=O)OC(C)C`: the growth inhibition is -3%.

For the molecule `Cc1ccc(N)c(S)c1`, the growth inhibition is 93% (active).

With `O=C(O)c1ccccc1NC(=S)c1ccccc1`, the growth inhibition was 1%.

As to `COC(=O)c1ccc(NCC2=CC(=O)C=CC2=O)cc1O`, the growth inhibition was 97% (active).

Regarding `NC(N)=N/N=C\c1c2ccccc2cc2ccccc12`, the growth inhibition was -35%.

As to `COC(=O)CSSCc1ccc([N+](=O)[O-])cc1`, the growth inhibition was 34%.

Take `CCS(=O)(=O)c1ccc(/C=C/C=N/NC(=S)NCC(C)C)cc1`: the growth inhibition is -5%.

With `N#CC(C(=O)Nc1ccccc1)C1=C(Cl)C(=O)c2ccccc2C1=O` (stereo not drawn), the growth inhibition was 97% (active).

In the case of `C[C@H](CCC(=O)NN)[C@H]1CC[C@H]2[C@@H]3CC[C@@H]4C[C@H](O)CC[C@]4(C)[C@H]3CC[C@]12C`, the growth inhibition is -1%.

As to `CC[n+]1ccc2c(C)c3[nH]c4ccc(O)cc4c3c(C)c2c1`, the growth inhibition was -1%.
